Screens (PubChem)
Anthrax LF prot: Bacillus anthracis LF protease inhibitors, primary screen, biochemical, multiplex microsphere, MLPCN library. Lethal factor (Bacillus anthracis), P15917. multiplex microsphere protease cleavage assay. inhibition, % at 10 µM. actives 0.12% (n = 360,000); in the data active = inhibition above about 30%; inconclusive = no clear call, values can overlap the other calls
Target sequence (P15917 whole entry, looked up): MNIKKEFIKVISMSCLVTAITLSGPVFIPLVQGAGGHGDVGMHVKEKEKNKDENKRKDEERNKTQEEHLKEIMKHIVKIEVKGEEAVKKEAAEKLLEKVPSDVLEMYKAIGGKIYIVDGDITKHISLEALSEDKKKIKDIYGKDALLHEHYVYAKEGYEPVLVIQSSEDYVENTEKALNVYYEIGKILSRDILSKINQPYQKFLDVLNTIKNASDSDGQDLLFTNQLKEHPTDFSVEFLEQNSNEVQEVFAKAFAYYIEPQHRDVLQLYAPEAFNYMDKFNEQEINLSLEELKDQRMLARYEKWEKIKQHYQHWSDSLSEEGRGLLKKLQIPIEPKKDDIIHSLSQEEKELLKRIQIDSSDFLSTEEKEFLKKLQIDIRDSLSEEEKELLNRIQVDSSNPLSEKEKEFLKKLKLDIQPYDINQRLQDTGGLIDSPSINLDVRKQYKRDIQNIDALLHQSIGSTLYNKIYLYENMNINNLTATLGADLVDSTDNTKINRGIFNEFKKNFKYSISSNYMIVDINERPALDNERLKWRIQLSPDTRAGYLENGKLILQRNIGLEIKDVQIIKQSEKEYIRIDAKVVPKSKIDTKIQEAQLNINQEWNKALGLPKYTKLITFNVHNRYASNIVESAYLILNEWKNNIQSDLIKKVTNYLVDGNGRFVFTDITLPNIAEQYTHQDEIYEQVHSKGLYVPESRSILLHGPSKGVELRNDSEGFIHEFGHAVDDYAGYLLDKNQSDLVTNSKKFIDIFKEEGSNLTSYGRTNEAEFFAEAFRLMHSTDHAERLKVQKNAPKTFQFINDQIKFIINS
TcdB inh: TcdB glycohydrolase inhibitors, primary screen, biochemical, single point, plate reader. Toxin B (Clostridioides difficile), P18177. TcdB glycohydrolase enzymatic assay. inhibition, % at 9.99 µM. actives 0.24% (n = 350,000). AID 652162, 2013; in the data active = inhibition above about 10%
BoNT A protease: BoNT/A light chain protease inhibitors, primary screen, biochemical, flow cytometry, MLPCN library. Botulinum neurotoxin type A light chain protease (Clostridium botulinum A str. ATCC 3502). multiplex microsphere protease substrate cleavage. inhibition, % at 10 µM. actives 0.17% (n = 360,000). AID 588499, 2011; in the data active = inhibition above about 30%; inconclusive = no clear call, values can overlap the other calls
Bead autofluor: counter-screen for toxin protease inhibitors: compound fluorescence; compound autofluorescence counterscreen, microsphere flow cytometry; active compounds read high; fluorescence intensity (no concentration beside the values); actives 3.1% (n = 360,000); in the data active = fluorescence intensity above about 16000; inconclusive = no clear call, values can overlap the other calls
BoNT-F LC inh: BoNT/F light chain protease inhibitors, primary screen, biochemical, flow cytometry, MLPCN library; actives 0.22% (n = 360,000); Multiplex microsphere protease cleavage assay; Botulinum neurotoxin type F light chain protease (Clostridium botulinum); inhibition, % at 10 µM; in the data active = inhibition above about 35%, passing the limit was not always enough; inconclusive = no clear call, values can overlap the other calls
BoNT-A LC CP1: BoNT/A light chain protease inhibitors, confirmation, biochemical, flow cytometry, cherry pick 1; shares compounds with BoNT-F LC inh; multiplex microsphere protease assay; inhibition, % at 10 µM; actives 3% (n = 720); AID 602139, 2011; in the data active = inhibition above about 32%
BoNT-F LC CP1: BoNT/F light chain protease inhibitors, confirmation, biochemical, flow cytometry, cherry pick 1 | shares compounds with BoNT-F LC inh | multiplex microsphere protease cleavage assay | inhibition, % at 10 µM | 720 tested, under 10 active | AID 602140, 2011
LF protease CP1: Bacillus anthracis LF protease inhibitors, confirmation, biochemical, multiplex microsphere, cherry pick 1; inhibition, % at 10 µM; AID 602142, 2011; shares compounds with BoNT-F LC inh; multiplex microsphere protease cleavage assay; 720 tested, under 10 active
A number is an active result; i = inactive; ? = inconclusive; nt = not tested or not shown. This excerpt belongs to a sample that is enriched for hits. Unless noted, no rule for the calls is given here.

SMILES	Anthrax LF prot	TcdB inh	BoNT A protease	Bead autofluor	BoNT-F LC inh	BoNT-A LC CP1	BoNT-F LC CP1	LF protease CP1
C[C@H](CO)N1C[C@H](C)[C@H](CN(C)Cc2ccc3c(c2)OCO3)Oc2ccc(NC(=O)Nc3ccc(F)cc3)cc2C1=O	nt	i	nt	nt	nt	nt	nt	nt
C[C@@H]1CN([C@@H](C)CO)C(=O)c2cc(NC(=O)Cc3ccccc3)ccc2O[C@@H](C)CCCCO[C@H]1CN(C)Cc1ccc2c(c1)OCO2	nt	i	nt	nt	nt	nt	nt	nt
CS(=O)(=O)Nc1ccc(C2=NN(C(=O)CCCC(=O)O)C(c3cccs3)C2)cc1 (stereo unspecified)	i	i	i	i	37	i	i	i
CC(C)NC(=O)Nc1cccc2c1O[C@H](CN(C)C(=O)NC(C)C)[C@H](C)CN([C@@H](C)CO)C2=O	nt	i	nt	nt	nt	nt	nt	nt
COc1ccc(C(=O)N2CCN(Cc3ccc(OC)c(OC)c3)CC2)cc1	i	i	i	i	44	i	i	i
Cc1cc(N=Cc2c(O)n(-c3ccc4c(c3)OCO4)c(=O)c3ccccc23)ccn1	i	nt	i	i	i	nt	nt	nt
Cc1cc2cc(CNC(=O)Cc3ccc([N+](=O)[O-])cc3)ccc2n1C	i	i	77	i	i	i	i	i
COc1ccc2c(n1)Sc1nc3ccccc3nc1N2	i	i	30	i	i	i	i	i
O=C(C[C@@H]1CC[C@H]2[C@@H](COC[C@@H](O)CN2Cc2cc(F)cc(F)c2)O1)NC1CCCC1	nt	i	nt	nt	nt	nt	nt	nt
CN1C(=O)c2cc(NC(=O)Cc3cccs3)ccc2OC[C@H]2O[C@@H](CC(=O)N[C@@H]3CCN(Cc4ccccc4)C3)CC[C@@H]21	nt	i	nt	nt	nt	nt	nt	nt
CCNc1ccc(S(=O)(=O)N(C)C)cc1NCC(=O)Nc1ccccc1Br	i	i	i	i	41	i	i	i
COc1cc(S(=O)(=O)N(Cc2cccs2)CC2CCCO2)ccc1-n1cnnn1 (stereo unspecified)	i	i	?	i	41	i	i	i
CC(C)NC(=O)N(C)C[C@@H]1Oc2ncc(-c3ccccc3)cc2C(=O)N([C@H](C)CO)C[C@@H]1C	nt	i	nt	nt	nt	nt	nt	nt
Cn1c(/C(C#N)=C(\O)c2ccc(Br)s2)nc2ccccc21	i	i	i	i	i	nt	nt	nt
Cc1nn(-c2cc(N3CCCCCC3)ccc2[N+](=O)[O-])c(=O)c2ccccc12	i	nt	?	23118	i	nt	nt	nt
Cc1noc(C)c1NC(=O)Nc1ccc2c(c1)C(=O)N([C@H](C)CO)C[C@@H](C)[C@@H](CN(C)S(C)(=O)=O)O2	nt	i	nt	nt	nt	nt	nt	nt
CCOc1ccc(NC(=O)c2[nH]c(C)c(C(C)=O)c2C)cc1	i	i	i	i	35	i	i	i
CCN(C(=O)c1ccc(C)c(Br)c1)c1ccccc1	i	nt	i	i	60	i	i	i
Cc1cc(C)n(C(=O)COc2c(C)cccc2C)n1	i	nt	i	i	47	i	i	i
CC(NC(=O)c1ccc2c(c1)OCCO2)C(=O)O (stereo unspecified)	i	nt	i	i	i	nt	nt	nt
O=C(c1ccccc1)c1cc2ccc(O)cc2oc1=O	i	nt	i	20651	i	nt	nt	nt
COc1cccc(S(=O)(=O)NCc2ccc(C(=O)NCC3CCCO3)cc2)c1 (stereo unspecified)	i	nt	i	i	38	i	i	i
CCOC(=O)c1c(NC(=S)N2CCOCC2)sc(C)c1C	i	i	i	i	48	i	i	i
FC(F)(F)c1cc(Cl)c2nc(-c3ccc(Cl)cc3)c(Cc3ccsc3)n2c1	i	i	i	i	i	nt	nt	nt
Cc1cccc2cc3c(N)c(C(=O)N4CCc5ccccc54)sc3nc12	i	i	i	i	i	i	i	i
SMILES	Anthrax LF prot	TcdB inh	BoNT A protease	Bead autofluor	BoNT-F LC inh	BoNT-A LC CP1	BoNT-F LC CP1	LF protease CP1
COc1ccc(OC)c(Nc2nc(NCCCN(C)C)nc(N)c2[N+](=O)[O-])c1	31	i	i	i	?	i	i	i
CCSc1nnc(NC(=O)C2CC2c2ccccc2)s1 (stereo unspecified)	i	12	i	i	i	nt	nt	nt
CC(C)c1ccc(N2C(=O)C(Cl)=C(N3CCOCC3)C2=O)cc1	i	i	i	i	i	nt	nt	nt
CN1CCN(c2ccc(NC(=O)COc3ccccc3)cc2Cl)CC1	i	i	i	i	i	nt	nt	nt
C[C@@H]1CCCCO[C@@H](CN(C)Cc2ccc(C(=O)O)cc2)[C@H](C)CN([C@H](C)CO)C(=O)c2cc(NC(=O)NC3CCCCC3)ccc2O1	nt	i	nt	nt	nt	nt	nt	nt
CCn1c(C)c(C(C)=O)c(N2CCN(c3ccccc3)CC2)nc1=S	i	nt	46	i	i	i	i	i
C[C@@H]1CCCCO[C@H](CN(C)C(=O)c2ccncc2)[C@@H](C)CN([C@H](C)CO)C(=O)c2cc(NC(=O)c3ccncc3)ccc2O1	nt	i	nt	nt	nt	nt	nt	nt
CCOC(=O)C1CCN(CCC(=O)Nc2cc(C)ccc2C)CC1	42	i	i	i	?	i	i	i
Cn1nc(C(F)(F)F)c(/C=N/OC(=O)c2ccccc2Cl)c1SCc1ccc(Cl)cc1	i	nt	i	23366	i	nt	nt	nt
CO[C@@H]1CN(C)C(=O)c2ccc(N)cc2OC[C@@H](C)NC[C@H]1C	nt	i	nt	nt	nt	nt	nt	nt
CCOC(=O)c1sc(NC(=O)C2C3C=CC(C3)C2C(=O)O)nc1C (stereo unspecified)	i	i	i	23393	i	nt	nt	nt
Nc1c(C(=O)N2CCOCC2)sc2nc3c(cc12)CCCC3	i	i	i	i	i	nt	nt	nt
CCOC(=O)C1=C(O)CCn2c1nc1ccccc12	i	i	i	19422	i	nt	nt	nt
COCCCNc1nc2c(c(=O)n(Cc3ccc(Cl)cc3)c(=O)n2C)n1C	i	i	i	i	i	nt	nt	nt
CC(=O)C1=C(O)C(=O)N(CCN(C)C)C1c1ccc(Cl)cc1 (stereo unspecified)	i	nt	i	20540	i	nt	nt	nt
Cc1cc(C)c2cc3c(N)c(C(=O)N4CCOCC4)sc3nc2c1	i	i	i	i	i	i	i	i
C[C@H]1CCCCO[C@H](CN(C)Cc2ccc(C(=O)O)cc2)[C@@H](C)CN([C@@H](C)CO)C(=O)c2cc(NS(=O)(=O)c3cccs3)ccc2O1	nt	i	nt	nt	nt	nt	nt	nt
COc1ccc(NC(=O)Nc2ccc3c(c2)C(=O)N([C@H](C)CO)C[C@H](C)[C@H](CN(C)Cc2ccc4c(c2)OCO4)OCCCC[C@H](C)O3)cc1	nt	i	nt	nt	nt	nt	nt	nt
CSc1cnc2c(N)nc(N(C)C)nc2n1	i	nt	i	i	49	i	i	i
CNc1ccc(Br)cc(C(=O)/C=C/c2ccc(OC)cc2)c1=O	i	nt	i	i	i	nt	nt	nt
Cc1ccc(CCNC(=O)CCSCc2ccc(Cl)cc2)cc1	i	i	i	i	i	nt	nt	nt
O=C(c1ccccc1F)N1CCN(c2ccccc2)CC1	i	nt	i	19300	i	nt	nt	nt
CC1CCN(CCCCOc2ccccc2Br)CC1	i	i	i	i	43	i	i	i
O=c1nc2sc3ccccc3n2c(=O)n1-c1ccc(Cl)cc1	i	i	i	i	i	nt	nt	nt
